Measurements taken from PubChem BioAssay AID1159580 (chemical genetic matrix, 2015).
Several values for one entry are separate records, joined by “and”; a condition that tells them apart may be missing. Identical values can stand only once. About 2,000 (36%) of roughly 5,500 compounds were called active. About 18% were inconclusive and are not listed. Cut-off read from the data, not from the text of the source: active = normalized growth mostly below about 0.91 (no sharp cut-off); inconclusive = no clear call, values can overlap the other calls; inactive = mostly above about 0.92. The list shows a part of the results.

Experiment: chemical genetic growth profiling, strain panel (AID 1159580);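 note: tested at 20 µM; growth read once vehicle control cultures reached saturation at 30 °C; 1 = growth at the plate median or of vehicle wells; lower values mean less growth of the strain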
Conditions: S. cerevisiae deletion strains, growth OD

Measured: normalized growth

CCOC(=O)[C@H](CCc1ccccc1)N[C@H]1CCc2ccccc2N(CC(=O)O)C1=O
inactive: locus YAL013W, strain DEP1, hits give low values 0.989 | locus YAL021C, strain ccr4, hits give low values 0.961 | locus YAL026C, strain drs2, hits give low values 0.959 | locus YAL030W, strain snc1, hits give low values 0.992 | locus YBL061C, strain skt5, hits give low values 0.988 | locus YBR009C, strain hhf1, hits give low values 0.973 | locus YBR021W, strain FUR4, hits give low values 0.978 | locus YBR023C, strain chs3, hits give low values 0.989 | locus YBR171W, strain sec66, hits give low values 0.976 | locus YBR229C, strain ROT2, hits give low values 0.986 | locus YBR231C, strain swc5, hits give low values 0.96 | locus YBR279W, strain paf1, hits give low values 0.987 | locus YCL011C, strain gbp2, hits give low values 0.992 | locus YCL016C, strain dcc1, hits give low values 0.981 | locus YCL029C, strain bik1, hits give low values 0.966 | locus YCL061C, strain MRC1, hits give low values 0.979 | locus YCL069W, strain vba3, hits give low values 0.99 | locus YCR088W, strain abp1, hits give low values 0.975 | locus YDL005C, strain med2, hits give low values 0.972 | locus YDL035C, strain GPR1, hits give low values 0.998 | locus YDL040C, strain nat1, hits give low values 0.995 | locus YDL074C, strain BRE1, hits give low values 0.998 | locus YDL101C, strain DUN1, hits give low values 0.983 | locus YDL134C, strain PPH21, hits give low values 0.998 | locus YDL185W, strain tfp1, hits give low values 0.978 | locus YDL192W, strain arf1, hits give low values 0.97 | locus YDR001C, strain nth1, hits give low values 1.01 | locus YDR069C, strain doa4, hits give low values 0.978 | locus YDR101C, strain arx1, hits give low values 0.98 | locus YDR137W, strain rgp1, hits give low values 0.992 | locus YDR150W, strain NUM1, hits give low values 0.987 | locus YDR159W, strain sac3, hits give low values 1.01 | locus YDR162C, strain NBP2, hits give low values 0.987 | locus YDR195W, strain ref2 0.961 | locus YDR297W, strain sur2, hits give low values 0.99 | locus YDR318W, strain mcm21, hits give low values 0.977 | locus YDR334W, strain swr1, hits give low values 0.988 | locus YDR335W, strain msn5, hits give low values 0.983 | locus YDR388W, hits give low values 0.976 | locus YDR392W, strain spt3, hits give low values 0.963 | locus YDR502C, strain sam2, hits give low values 0.985 | locus YEL003W, strain gim4, hits give low values 0.992 | locus YEL037C, strain rad23, hits give low values 0.982 | locus YEL061C, strain CIN8 (second series), hits give low values 0.986 | locus YEL061C, strain CIN8, hits give low values 0.989 | locus YER015W, strain faa2, hits give low values 0.985 | locus YER016W, strain bim1, hits give low values 0.979 | locus YER110C, hits give low values 0.979 | locus YER111C, strain swi4, hits give low values 1 | locus YER155C, strain BEM2 (second series), hits give low values 0.902 | locus YER155C, strain BEM2, hits give low values 0.984 | locus YER167W, strain BCK2, hits give low values 0.984 | locus YFR010W, strain ubp6, hits give low values 0.982 | locus YGL078C, strain dbp3, hits give low values 0.977 | locus YGL086W, strain mad1, hits give low values 0.988 | locus YGL167C, strain pmr1, hits give low values 0.983 | locus YGL173C, strain kem1, hits give low values 0.974 | locus YGL227W, strain vid30, hits give low values 0.965 | locus YGL240W, strain doc1, hits give low values 0.949 | locus YGL248W, strain PDE1, hits give low values 0.983 | locus YGL253W, strain hxk2, hits give low values 0.999 | locus YGR078C, strain PAC10, hits give low values 1.01 | locus YGR135W, strain pre9, hits give low values 0.985 | locus YGR229C, strain SMI1, hits give low values 0.994 | locus YGR252W, strain gcn5, hits give low values 1.04 | locus YHR013C, strain ard1, hits give low values 0.977 | locus YHR027C, strain rpn1, hits give low values 0.992 | locus YHR030C, strain SLT2, hits give low values 0.981 and 0.964 | locus YHR079C, strain IRE1 (second series), hits give low values 0.969 | locus YHR079C, strain IRE1, hits give low values 0.964 | locus YHR094C, strain hxt1, hits give low values 0.976 | locus YHR129C, strain ARP1, hits give low values 0.988 | locus YHR142W, strain chs7, hits give low values 0.986 | locus YHR200W, strain rpn10, hits give low values 0.979 | locus YIL066C, strain RNR3, hits give low values 0.985 | locus YIL073C, strain SPO22, hits give low values 1.01 | locus YIL125W, strain kgd1, hits give low values 0.978 | locus YIR030C, strain dcg1, hits give low values 0.968 | locus YJL092W, strain hpr5, hits give low values 0.988 | locus YJL095W, strain BCK1 (second series), hits give low values 0.979 | locus YJL095W, strain BCK1, hits give low values 0.99 and 0.984 | locus YJL115W, strain asf1, hits give low values 0.969 | locus YJL129C, strain trk1, hits give low values 0.973 | locus YJL134W, strain LCB3, hits give low values 0.979 | locus YJL154C, strain vps35, hits give low values 0.992 | locus YJL164C, strain tpk1, hits give low values 0.97 | locus YJL166W, strain qcr8, hits give low values 0.964 | locus YJL168C, strain set2, hits give low values 0.973 | locus YJL187C, strain SWE1 (second series), hits give low values 0.986 | locus YJR043C, strain POL32, hits give low values 0.984 | locus YJR066W, strain TOR1, hits give low values 0.942
